# The list is not random: actives were taken first. Their share in the collection is about 27%.
# CYP2C19 act – increases human CYP2C19 enzyme activity; P33261; recombinant CYP2C19, luciferin-H EGE luminescence; hits give high values; 0 = fully inhibited enzyme, 1 = untreated enzyme; activation factor at 5 µM; 96,000 tested, under 10 active; AID 1025;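 active = activation factor of at least 2 at 5 µM in the primary screen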;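 also: 0 = wells with 2.5 mM tranylcypromine and 1 = vehicle-only wells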
# Target sequence (P33261 whole entry, looked up): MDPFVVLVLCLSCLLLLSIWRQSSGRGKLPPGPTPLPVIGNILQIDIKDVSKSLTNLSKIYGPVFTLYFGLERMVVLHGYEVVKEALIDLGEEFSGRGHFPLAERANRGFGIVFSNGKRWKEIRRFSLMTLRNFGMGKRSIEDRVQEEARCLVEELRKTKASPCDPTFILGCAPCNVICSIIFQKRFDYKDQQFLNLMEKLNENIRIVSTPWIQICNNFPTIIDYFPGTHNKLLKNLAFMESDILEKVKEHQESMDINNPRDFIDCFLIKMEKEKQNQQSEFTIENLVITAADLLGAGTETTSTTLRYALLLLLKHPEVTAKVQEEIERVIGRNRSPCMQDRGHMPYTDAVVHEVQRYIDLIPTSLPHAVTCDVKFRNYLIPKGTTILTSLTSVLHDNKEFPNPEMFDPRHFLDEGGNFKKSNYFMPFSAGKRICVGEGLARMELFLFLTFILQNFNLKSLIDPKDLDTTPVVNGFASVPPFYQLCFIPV
# CYP2C19 inh – human CYP2C19 inhibition; P33261; CYP2C19 Supersomes, luciferin-H EGE luminescence, 30 min; inhibition, % at 5 µM; 96,000 compounds, 21% hits;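 active = CYP2C19 inhibition above a set limit at 5 µM in the primary screen, cut at about 50% in these data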;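 also: plate controls were negative control wells for no effect and 2.5 mM tranylcypromine positive control for full effect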
# CYP2C9 act – increases human cytochrome P450 2C9 activity; P11712; recombinant CYP2C9, luciferin-H conversion, luminescence; hits give high values; factor 1 = untreated enzyme, 0 = blocked; activation factor at 5 µM; 96,000 compounds, 1.4% hits;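 active = activation factor of 2 or more for CYP2C9 at a 5 µM dose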;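 also: 0 = sulfaphenazole-blocked wells and 1 = vehicle-only wells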
# Cav3 T inh – inhibitors of human Cav3.2 T-type calcium channel; Cav3.2-expressing cells, Fluo-4 calcium fluorescence FDSS; hits give low values; B-score at 10 µM; 100,000 compounds, 4% hits; AID 449739;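 active = single-dose well whose peak fluorescence ratio is a statistical outlier from its plate by either plate-standardised score or position-corrected B-score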
# CYP2C9 inhib – human CYP2C9 inhibition; P11712; CYP2C9 Supersomes, luciferin-H conversion, luminescence; inhibition, % at 5 µM; 96,000 compounds, 20% hits;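 active = blocking of liver enzyme CYP2C9 beyond about 50% at 5 µM, limit read from the data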
# * marks the source's active call; other numbers are inactive results; . = no result shown; ! = not confirmed by another sample.
SMILES,CYP2C19 act,CYP2C19 inh,CYP2C9 act,Cav3 T inh,CYP2C9 inhib
COC(=O)C1=C(C)N(C)C(C)=C(C(=O)OC)C1c1ccc(Cl)cc1,0.7,28,0.4,-0.054,58*
Clc1ccc2nc(SCc3nnc(-c4ccccc4)o3)[nH]c2c1,0.1,86*,0.2,.,76*
O=C1c2ccccc2C(=O)N1CCCSc1nc2ccccc2o1,0.5,46,0.8,-1.7,25
C[C@H](NC(=O)c1ccccc1Cl)C(=O)OC(C(=O)Nc1cc(C(F)(F)F)ccc1Cl)c1ccccc1 (stereo not given in full),0.8,20,0.9,-8.4*,14
Cc1ccc(N(O)C(=O)OCCNC(=O)Nc2ccccc2)cc1,0.1,94*,0.1,-0.85,92*
COc1ccc(-c2cc3nc(C)cc(N)n3n2)cc1,0.2,77*,0.7,-2,30
CN1CCN(CCCN2c3ccccc3Sc3ccc(Cl)cc32)CC1,.,.,.,-5.1*!,.
COCCn1nnnc1CN1C2CCCC1CC(NC(C)=O)C2 (stereo not given),1.1,-8,0.9,0.86,6
CC1(C)Cc2c(ccc3ccccc23)C(=O)N1,0.8,19,1.5,0.3,-52
N#Cc1ccccc1NC(=O)Nc1cccs1,1.2,-22,1.2,0.44,-25
Cc1cc(NC(=O)c2c(F)cccc2Cl)n(-c2nc3ccccc3[nH]2)n1,0.1,86*,0.1,-1.4,95*
CC(/C=C/c1cccs1)=C\C(=O)O,1.1,-13,1,-0.37,-1
CC1CCCC(NC(=O)c2cn(C)c3ccc(S(=O)(=O)N4CCCC4)cc3c2=O)C1C (stereo not given),0.8,16,0.3,.,73*
Cc1ccc(S(=O)(=O)N(C)c2ccc(OCC(=O)NCc3ccco3)cc2)cc1,0.8,16,0.1,-1.3,93*
O=C(c1cccs1)N(C(=O)c1cccs1)c1ccc(Br)cn1,0,100*,0,-0.37,99*
O=c1[nH]c(=O)n(Cc2ccco2)c2c1C(C(F)(F)F)(C(F)(F)F)N=C(CCc1ccccc1)N2,0.8,22,0.3,-3.2,68*
CC(=O)c1c(C(C)=O)c(C)n(-c2ccc(C)c(NC(=O)c3ccccc3Cl)c2)c1C,0.9,13,0.6,1.9,43
CCOc1ccc(C(CCc2ccccc2)NC(=O)c2ccccc2F)cc1OCC (stereo not given),0.2,77*,0.2,-3.3,78*
Cc1cc(C)c(S(=O)(=O)c2ccccc2)c(N(C)C)n1,0.4,64*,0.6,-0.096,42
CCC1(COC(=O)Nc2cccc(Cl)c2)COC1,0.5,48,0.9,-0.76,8
CC1(C)CC[C@@]23CC[C@]4(C)[C@@](OC2=O)(C3C1)[C@H]1O[C@H]1C1[C@@]2(C)CC[C@H](O)C(C)(C)C2CC[C@]14C (stereo not given in full),.,.,.,0.027,.
CC1=C(C(=O)OC(C)C)C(c2ccc(C)o2)NC(=O)N1 (stereo not given),.,.,.,0.29,.
Cc1ccc(S(=O)(=O)N(CC(=O)N2CCOCC2)CC(=O)N2CCOCC2)cc1,.,.,.,-0.052,.
Cc1ccc(-c2nnc(SCC(=O)Nc3ccccc3N3CCOCC3)o2)cc1,0.9,6,1,0.012,-1
CC(C)=C(NC(=O)c1ccccc1)C(=O)NCCCC(=O)O,1.1,-15,1.1,-0.046,-12
SMILES,CYP2C19 act,CYP2C19 inh,CYP2C9 act,Cav3 T inh,CYP2C9 inhib
CC(=O)Nc1cc(C(=O)N2CCCC2)ccc1Sc1ccc(C)cc1,0.4,65*,0.6,-2.1,36
Cc1cc(Cl)ccc1NC(=O)CSc1nnc(-c2ccncc2)n1Cc1ccco1,0.1,86*,0.1,0.44,90*
CN1C(=O)c2cccc3c(S(=O)(=O)Nc4ccccn4)ccc1c23,.,.,.,0.59,.
O=C(CSc1ncn(-c2ccccc2)n1)Nc1nc(-c2ccccc2)cs1,.,.,.,-3.5,.
COc1ccc(S(=O)(=O)N(CCCN2CCCC2=O)Cc2cc3c(C)cc(C)cc3[nH]c2=O)cc1,0.3,65*,0.1,-0.52,94*
CCOC(=O)c1cc(NC(=O)OC)c(C)nc1C,1,-4,1.2,0.38,-21
C1COC(NC(C2CC2)C2CC2)=N1,.,.,.,0.13,.
O=C(Cc1ccccc1)N1CCN(C(=O)c2cccs2)CC1,0.2,81*,0.8,0.18,23
CCn1c2ccccc2c2cc(C3C(C#N)=C(C)NC(C)=C3C#N)ccc21,0,100*,0,-0.042,95*
O=C(Nc1ccc(Cl)c(Cl)c1)N1CC=CCC1,0.7,32,0.8,-0.29,22
O=C(CSc1ncnc2scc(-c3ccc(Cl)cc3)c12)NCc1ccc2c(c1)OCO2,.,.,.,-0.69,.
CCN(CC)S(=O)(=O)c1cccc(-c2nnc(SCc3nc4ccccc4s3)o2)c1,0.1,93*,0.9,-1.3,10
Cc1ccc(C)c(NC(=O)c2ccc(N(C)S(C)(=O)=O)cc2)c1,0.9,14,0.5,0.32,51*
CC1CCN(C(=O)c2[nH]cnc2C(=O)N[C@@H](C)C(=O)OCc2ccccc2)CC1,.,.,.,1.2,.
CCCCn1nc2cc(C(=O)N(CC)c3ccc(OC)cc3)ccc2c1OCC,0.5,52*,0.3,-0.55,75*
COc1ccc(C(=O)NC(C)(C)C)cc1S(=O)(=O)N1CCCC1,0.9,10,0.5,1.3,53*
CCOc1cc(/C=C2\N=C(C)OC2=O)cc(Br)c1OCCc1ccccc1,0.7,28,0.3,-0.76,70*
COc1cc(C(c2c(C)[nH][nH]c2=O)c2c(C)[nH][nH]c2=O)ccc1OS(=O)(=O)c1ccccc1,0.8,23,0.6,-0.11,37
Cc1cccc(NC(=O)C2(C)CC3c4ccccc4C2c2ccccc23)c1 (stereo not given),1,-2,0.9,0.45,14
O=c1[nH]c2c(n(C3CCCCC3)c1=O)CCC2,1.1,-11,1.3,-0.18,-31
CSc1ccccc1NS(=O)(=O)c1ccccc1,0.1,87*,4.6*,0.36,-360
Cc1c(C(=O)NCCSCc2c(Cl)cccc2Cl)cccc1[N+](=O)[O-],0.9,13,1.1,0.15,-7
COC(=O)C1=C(C)N(CCCC(=O)O)C(=O)NC1c1ccccc1Cl (stereo not given),.,.,.,1.6,.
CCOC(=O)N1CCC(N2CC34C=CC(O3)C(C(=O)Nc3ccc(OCC)cc3)C4C2=O)CC1 (stereo not given),1.1,-8,0.9,-0.38,15
CCc1ccc(C(=O)COc2ccc(NC(C)=O)cc2)cc1,0.1,88*,0.2,1.2,77*
Cc1ccc2nc(-c3ccccc3)cn2c1,0.2,81*,0.5,-0.75,48
CC1=CC(C)(C)N2C(=O)C3(C(C#N)=C(N)OC4=C3C(=O)CC(C)(C)C4)c3cccc1c32 (stereo not given),0.9,5,0.9,-0.32,6
O=c1cnc2ccccc2n1CC1CCCCC1,0,96*,0.7,-0.11,32

# Screens as filed in PubChem.
